# Measurements taken from PubChem BioAssay (Tox21).
# “And” between values parts separate entries of the source, which are not always exact repeats. Equal values may be shown once. Inconclusive results are not listed. The source made the active and inactive calls. Unless noted, the call rests on the fitted dose curve; in most records, active means well fitted cell-killing curve with a large enough effect in the repeat runs; inconclusive means weak or mixed curves, or effect the other way; inactive means flat fitted curve, though single readings scatter.
# Biological target: Thyrotropin-releasing hormone receptor (Homo sapiens) (UniProt P34981)
# Sequence (P34981 whole entry, looked up): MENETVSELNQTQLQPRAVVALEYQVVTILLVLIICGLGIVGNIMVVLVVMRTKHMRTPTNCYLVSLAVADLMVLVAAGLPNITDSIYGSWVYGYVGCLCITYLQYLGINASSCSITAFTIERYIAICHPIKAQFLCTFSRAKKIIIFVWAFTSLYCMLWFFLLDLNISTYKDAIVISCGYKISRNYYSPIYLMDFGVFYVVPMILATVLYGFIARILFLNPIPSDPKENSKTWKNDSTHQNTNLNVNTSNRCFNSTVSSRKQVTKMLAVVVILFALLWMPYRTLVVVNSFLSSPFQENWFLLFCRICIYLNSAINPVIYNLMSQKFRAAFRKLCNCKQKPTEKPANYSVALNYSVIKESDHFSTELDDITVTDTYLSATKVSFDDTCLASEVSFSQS
# Assay: qHTS assay to identify small molecule agonists of the thyrotropin-releasing hormone receptor (TRHR) signaling pathway (AID 1346891; calls by dose curve)
# Settings: TRHR-HEK293 calcium fluorescence, agonist mode; series mostly up to 57.6 µM; activation: at the top concentration
# Procedure, shortened: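 Agonist-mode intracellular calcium readout: kinetic fluorescence over 3 min at 1 s intervals after compound addition to TRHR-HEK293 cells (18 h seeded, 2 h dye-loaded at 37 C). Fifteen concentrations, triplicates.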
# On the % scale 0 is the no-effect control and ±100 the full control effect; potency means the concentration at half of the fitted maximal effect.
Compound,activation,Potency
Oc1ccc(-c2ccccc2)c(Cl)c1,17.1% (inactive),
COc1ccccc1OCCNCC(O)COc1cccc2[nH]c3ccccc3c12 (stereo not drawn),0.512% [at 26.5 µM] (inactive),
c1cc(OCC2CO2)cc(OCC2CO2)c1 (stereo not drawn),-0.118% (inactive),
C=CC(=O)OCC(O)COc1ccccc1 (stereo not drawn),-1.2% (inactive),
COc1cc(C(C)C)c2c(c1)S(=O)(=O)N(COc1cc(=O)n3cccc(OCCN4CCCCC4)c3n1)C2=O,-1.34% [at 11.8 µM] (inactive),
CCCOc1sc(C(=O)N2CCC(c3cc(CN)ccc3F)CC2)c(C)c1Br,,31.8 µM (active)
CCN(CC)c1ccc(N)cc1,-0.114% (inactive),
CCCCCCCCCCCCCOP(=O)(O)O,-0.0288% (inactive),
CC(C)N=C(N)/N=C(\N)Nc1ccc(Cl)cc1,-0.174% [at 26.5 µM] (inactive),
O=C1C=CC(=O)N1c1ccccc1,12.4% (inactive),
C1CC(COCC2CO2)CCC1COCC1CO1 (stereo not drawn),0.375% (inactive),
CCCCOC(=O)C(C)CC (stereo not drawn),0.0188% (inactive),
Clc1ccccc1CN1CCc2sccc2C1,-0.0845% [at 26.5 µM] (inactive),
C=CC(C)(CCC=C(C)C)OC(=O)/C=C/c1ccccc1 (stereo not drawn),0.103% (inactive),
CCc1ccc(O)c(C(C)(C)C)c1,-0.227% (inactive),
Cc1cccc(C)c1NC(=O)CN1CCN(CCCC(c2ccc(F)cc2)c2ccc(F)cc2)CC1,-1.05% [at 26.5 µM] (inactive),
CN(Cc1cc(Br)cc(Br)c1N)C1CCCCC1,0.293% [at 26.5 µM] (inactive),
Cc1ccc2ccc3cccc4ccc1c2c34,0.14% (inactive),
CCC(C)c1cc([N+](=O)[O-])cc([N+](=O)[O-])c1OC(=O)OC(C)C (stereo not drawn),0.432% (inactive),
CC(=O)Nc1ccc(O)cc1,,inactive

# System: not listed separately
# Assay: Human pregnane X receptor (PXR) small molecule agonists, qHTS cell viability counter screen (AID 1346977); further: nearly all actives have a fitted effect of over 50% in size
# Settings: PXR-Luc HepG2 viability, CellTiter-Fluor, 24 h; series mostly up to 92.4 µM; activity change, negative = cytotoxicity: at the top concentration
# Procedure, shortened: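 Same-well viability read: CellTiter-Fluor added after 23 hr compound exposure, fluorescence measured 1 hr later. Cells were PXR-Luc HepG2 seeded at 2,000/well in 5% charcoal-stripped FBS medium, rested 5 hr before dosing at 37 C.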
Compound,"activity change, negative = cytotoxicity",Potency
Oc1ccc(-c2ccccc2)c(Cl)c1,-5.88% (inactive),
COc1ccccc1OCCNCC(O)COc1cccc2[nH]c3ccccc3c12 (stereo not drawn),,23.7 µM (active)
O=C(O)CCn1c2c(c3ccccc31)C[C@H](NS(=O)(=O)c1ccc(F)cc1)CC2,-1.81% [at 42.5 µM] (inactive),
c1cc(OCC2CO2)cc(OCC2CO2)c1 (stereo not drawn),,60.6 µM (active)
C=CC(=O)OCC(O)COc1ccccc1 (stereo not drawn),-1.62% (inactive),
CCCOc1sc(C(=O)N2CCC(c3cc(CN)ccc3F)CC2)c(C)c1Br,,28.1 µM (active)
CCN(CC)c1ccc(N)cc1,,15.8 µM (active)
C=C/C=C/C=C/CCCCC,3.3% [at 19 µM] (inactive),
CCCCCCCCCCCCCOP(=O)(O)O,3.61% (inactive),
O=C1C=CC(=O)N1c1ccccc1,,48.6 µM (active)
C=CC(C)C#N (stereo not drawn),0.559% (inactive),
CCCCCCCC/C=C\CCCCCCCC(=O)OCCOC(=O)CCCCCCC/C=C\CCCCCCCC,-16.1% (inactive),
C1CC(COCC2CO2)CCC1COCC1CO1 (stereo not drawn),-6.66% (inactive),
CCCCOC(=O)C(C)CC (stereo not drawn),-0.328% (inactive),
C=CC(=C)CCC=C(C)C,-6.46% (inactive),
CSc1ccc2c(c1)N(CCC1CCCCN1C)c1ccccc1S2 (stereo not drawn),,19.3 µM (active) and 26.6 µM (active)
CCCCCCCCCCCCCC[n+]1ccccc1,,8.63 µM (active)

Compound,"activity change, negative = cytotoxicity",Potency
Clc1ccccc1CN1CCc2sccc2C1,-4.93% [at 42.5 µM] (inactive),
C[Si](C)(C)Cl,3.03% (inactive),
C=CC(C)(CCC=C(C)C)OC(=O)/C=C/c1ccccc1 (stereo not drawn),-1.4% (inactive),
C=C(c1ccc(C(=O)O)cc1)c1cc2c(cc1C)C(C)(C)CCC2(C)C,4.52% [at 42.5 µM] (inactive),
CCc1ccc(O)c(C(C)(C)C)c1,-4.94% (inactive),
C[C@H]1O[C@@H](O[C@H]2[C@@H](O)C[C@H](O[C@H]3[C@@H](O)C[C@H](O[C@H]4CC[C@@]5(C)[C@H](CC[C@@H]6[C@@H]5C[C@@H](O)[C@]5(C)[C@@H](C7=CC(=O)OC7)CC[C@]65O)C4)O[C@@H]3C)O[C@@H]2C)C[C@H](O)[C@@H]1O,-35% (inactive),
Cc1cccc(C)c1NC(=O)CN1CCN(CCCC(c2ccc(F)cc2)c2ccc(F)cc2)CC1,,23.7 µM (active)
CN(Cc1cc(Br)cc(Br)c1N)C1CCCCC1,-0.973% [at 42.5 µM] (inactive),
Cc1ccc2ccc3cccc4ccc1c2c34,1.16% (inactive),
CCC(C)c1cc([N+](=O)[O-])cc([N+](=O)[O-])c1OC(=O)OC(C)C (stereo not drawn),,34.4 µM (active)
CC(=O)Nc1ccc(O)cc1,,inactive
O=C1c2c(O)ccc([N+](=O)[O-])c2C(=O)c2c([N+](=O)[O-])ccc(O)c21,,13.6 µM (active)
COC(=O)[C@]1(C)CCC[C@@]2(C)[C@H]1CC=C1C=C(C(C)C)CC[C@@H]12,-0.317% (inactive),
C[C@@H]1CC[C@H]2C(C)(C)[C@H]3C[C@@]12CC[C@@]3(C)O,4.4% (inactive),
CC(CN(C)C)CN1c2ccccc2CCc2ccccc21 (stereo not drawn),,26.6 µM (active)
Cc1c(-c2ccc(O)cc2)n(Cc2ccc(OCCN3CCCCCC3)cc2)c2ccc(O)cc12,,23.7 µM (active)
